# Screens: PubChem, Broad Institute
# STAT3 binder = STAT3 binders, primary screen, biochemical, small molecule microarray, single point, set 2 | Signal transducer and activator of transcription 3 (Homo sapiens), P40763 | His-STAT3 binding, anti-His fluorescence | calls only | 0.2% of 17,000 active;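 active means compounds whose four printed spots each show fluorescence over background unusually high for their array block, chance value under 7%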
# Target sequence (P40763 whole entry, looked up): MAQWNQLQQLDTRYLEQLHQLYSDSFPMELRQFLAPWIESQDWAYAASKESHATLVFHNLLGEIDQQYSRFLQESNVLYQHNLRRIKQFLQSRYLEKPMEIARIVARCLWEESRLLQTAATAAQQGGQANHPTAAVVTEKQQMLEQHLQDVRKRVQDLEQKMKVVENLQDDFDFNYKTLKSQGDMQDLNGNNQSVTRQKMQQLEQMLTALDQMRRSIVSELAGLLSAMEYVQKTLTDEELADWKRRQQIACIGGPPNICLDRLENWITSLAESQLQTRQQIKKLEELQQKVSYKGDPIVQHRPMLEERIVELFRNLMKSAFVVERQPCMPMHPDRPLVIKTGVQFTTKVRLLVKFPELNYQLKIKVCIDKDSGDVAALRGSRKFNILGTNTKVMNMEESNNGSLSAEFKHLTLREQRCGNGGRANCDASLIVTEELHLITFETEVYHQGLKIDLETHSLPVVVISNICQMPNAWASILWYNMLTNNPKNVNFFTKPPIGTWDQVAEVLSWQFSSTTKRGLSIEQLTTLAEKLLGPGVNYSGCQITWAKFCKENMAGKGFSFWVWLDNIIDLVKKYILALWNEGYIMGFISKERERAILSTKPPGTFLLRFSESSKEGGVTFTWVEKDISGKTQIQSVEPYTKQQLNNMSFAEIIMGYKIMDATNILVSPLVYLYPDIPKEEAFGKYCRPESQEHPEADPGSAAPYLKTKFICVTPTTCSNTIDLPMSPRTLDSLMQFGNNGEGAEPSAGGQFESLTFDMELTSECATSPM
# Myc binder = binders of human c-Myc, primary screen, biochemical, small molecule microarray, anti-His fluorescence. 1.5% of 17,000 active. calls only. His-c-Myc binding. Myc proto-oncogene protein (Homo sapiens), P01106;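 active means spot fluorescence over background with P-value below 7% in all four replicate spots, showing protein binding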
# mut p53 SMM = binders of human mutant p53, primary screen, biochemical, small molecule microarray, anti-GST fluorescence | 0.4% of 17,000 active | mutant tumor protein p53 (GST-tagged), Homo sapiens | small molecule microarray binding | calls only;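 active means compounds whose four printed spots each glow above background more than chance allows, each with a p-value under 7%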
# NFkB SMM = binders of NF-kB p50 subunit, primary screen, biochemical, small molecule microarray, anti-His fluorescence; 1.3% of 17,000 active; AID 624139, 2012; calls only; Nuclear factor NF-kappa-B p105 subunit (Homo sapiens), P19838; anti-His fluorescence binding;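 active means spot fluorescence over background significantly raised, with a chance value under 7% in all four replicate spots of the compound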;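 further: probe protein is his-tagged human p50 processed subunit at 1 µg/ml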
# mut p53 react = mutant p53 pathway re-activators, primary screen, cell-based, SW480, luciferase, single point, HTS | SW480 PUMA-promoter luciferase, p53 mutant reactivation | activation, % at 9.98 µM | 1.5% of 28,000 active; in the data active means activation above about 52%
# A number is an active result; 0 = inactive; - = no result given; + = active, no number. Shown are actives, neighbours in structure and some others; about 2.6% of the full set was active somewhere.
SMILES,STAT3 binder,Myc binder,mut p53 SMM,NFkB SMM,mut p53 react
COc1cc(NC(=O)COc2ccccc2[N+](=O)[O-])ccc1NC(=O)c1cccs1,0,0,0,0,0
CCCCn1c2ccccc2c2nnc(SCCN3CCOCC3)nc21,0,0,+,0,0
COc1ccc([C@H]2C[C@H]3C(I)=CC2C(=O)[C@]32CO2)cc1OC,0,0,0,0,-
Cn1nnnc1SCC(=O)Nc1ccc(C(=O)O)cc1,-,-,-,-,0
O=C(NCCc1c[nH]c2ccccc12)NC1CCCCC1,-,-,-,-,84
CCCn1nnc(NC(=O)COc2ccccc2Cl)n1,-,-,-,-,64
COc1ccccc1CC(CC(=O)O)C(=O)O (stereo not drawn),0,+,0,+,0
COc1ccc(NC(=S)Nc2cnn(C)c2C(N)=O)c(OC)c1,0,0,0,0,0
CC(C)(O)[C@@H]1Cc2cc3ccc(=O)oc3cc2O1,0,0,0,0,54
O=C(CSc1nnc(-c2ccccc2)c(-c2ccccc2)n1)Nc1cccc(C(F)(F)F)c1,-,-,-,-,0
Cc1noc(C)c1S(=O)(=O)N(C)C[C@H]1OCCCC[C@H](C)Oc2ccc(N(C)C)cc2C(=O)N([C@@H](C)CO)C[C@@H]1C,0,0,+,0,0
O=C(CSc1nnc(NC(=O)c2ccc(Cl)c(Cl)c2)s1)Nc1ccc(F)c(F)c1F,-,-,-,-,0
Cc1ccc(-c2cc(-c3c(C)nn(C)c(=O)c3N)[nH]n2)cc1,-,-,-,-,86
COc1ccc(-c2cc(=O)c3ccc(OC)cc3o2)cc1,0,0,0,0,66
Cc1ccc(-c2nc3ccccc3o2)cc1NC(=O)COc1ccccc1,0,0,0,0,0
COc1c(O)cc2oc(-c3ccc(O)cc3)cc(=O)c2c1O,0,0,0,0,58
O=C(COc1ccccc1Cl)Nc1ccc2oc(-c3ccc(F)cc3Cl)nc2c1,-,-,-,-,0
COc1ccccc1OCC(=O)Nc1ccc(C)cc1[N+](=O)[O-],-,-,-,-,119
COc1cc2oc(-c3ccc(O)cc3)cc(=O)c2c(O)c1OC,0,0,0,0,0
CCOC(=O)COc1ccc(-c2nc3c([nH]2)c(=O)n(C)c(=O)n3C)cc1OC,0,0,0,0,0
O=C(COc1ccc(Cl)cc1)Nc1ccc2oc(-c3cccc(F)c3)nc2c1,-,-,-,-,0
COc1ccccc1NC(=O)CSc1nc(O)cc(=O)n1-c1ccccc1,-,-,-,-,0
FC(F)(F)Oc1ccc(Nc2n[nH]c(=S)s2)cc1,-,-,-,-,75
O=C(COc1cccc(NC(=O)c2ccc([N+](=O)[O-])cc2)c1)c1ccc(F)cc1,-,-,-,-,0
CC1(C)CC(=O)C2=C(C1)N(c1ccccc1)C(=O)C2(NC(=O)c1cccnc1)C(F)(F)F (stereo not drawn),-,-,-,-,0
SMILES,STAT3 binder,Myc binder,mut p53 SMM,NFkB SMM,mut p53 react
Cc1nonc1OCCNc1cc(N2CCOCC2)ccc1[N+](=O)[O-],-,-,-,-,0
Cc1ccc(O)c(N=Nc2ccccc2)n1,0,0,0,0,103
CS(=O)(=O)N(CC(=O)Nc1ccc(Cl)c(Cl)c1)c1ccc(I)cc1,-,-,-,-,0
Cc1[nH]c2ccccc2c1C(=O)CSc1nc2ccccc2[nH]1,-,-,-,-,62
Cc1ccc(-c2nnc3c4ccccc4c(C)nn23)cc1S(=O)(=O)N(C)CCO,-,-,-,-,56
Cc1cccnc1NC(=S)NC(=O)c1cncc(Br)c1,0,+,0,0,108
COc1ccccc1NC(=O)COc1ccc(CO)cc1Cl,-,-,-,-,165
Cc1ccc(NC(=O)COc2ccc(Br)cc2CO)cc1,-,-,-,-,68
Cc1[nH]c2ccccc2c1C(=O)CSc1nc2ccccc2o1,-,-,-,-,0
COc1ccccc1NC(=O)COc1ccc(Br)cc1CO,-,-,-,-,0
CN1CCN(C(=O)CN(c2cccc(Cl)c2)S(=O)(=O)c2ccc(Cl)cc2)CC1,-,-,-,-,0
Cc1nnc(SCC(=O)Nc2ccc(OC(F)(F)F)cc2)s1,-,-,-,-,0
Cc1ccc2c(c1)c1nnc(SCCN3CCOCC3)nc1n2Cc1ccccc1,-,-,-,-,0
CCc1ccc(C(Nc2cc(C)ccn2)c2ccc3cccnc3c2O)cc1 (stereo not drawn),0,0,+,0,0
Cc1cc(NC(=O)c2nn3cccnc3c2Cl)no1,0,0,0,0,0
COc1cc([N+](=O)[O-])ccc1NC(=O)CSc1ncccn1,0,0,0,0,0
Cc1ccc2oc(-c3ccc(C)c(NC(=O)COc4ccc(Br)cc4)c3)nc2c1,-,-,-,-,65
C[C@@H]1CN([C@H](C)CO)C(=O)c2cccc(NC(=O)Nc3ccc4c(c3)OCO4)c2O[C@H]1CN(C)C,0,0,0,0,60
Cn1c(SCC(=O)Nc2ccc(Cl)c(Cl)c2)nnc1-c1ccc(Cl)c(Cl)c1,-,-,-,-,0
O=C(COc1ccccc1[N+](=O)[O-])Nc1ccc2oc(-c3ccc(F)cc3Cl)nc2c1,-,-,-,-,51
CC(C)(OC(=O)c1ccccc1)[C@@H]1Cc2cc3ccc(=O)oc3cc2O1,0,0,0,0,0
COc1ccc(OC)c(CN2CCN(Cc3cccc([N+](=O)[O-])c3)CC2)c1,-,-,-,-,0
c1ccc(CCn2c3ccccc3c3nnc(SCc4ccc5nonc5c4)nc32)cc1,-,-,-,-,61
CCc1ccc(CCC(=O)Nc2ccc(C)c(C)c2)o1,-,-,-,-,71
NC(=O)CCCc1c[nH]c2ccccc12,-,-,-,-,79
SMILES,STAT3 binder,Myc binder,mut p53 SMM,NFkB SMM,mut p53 react
Cc1nn(CC(=O)Nc2ccc3c(c2)nc(CN2CCCC2)n3C)c(=O)c2ccccc12,0,+,+,0,0
Cc1noc(C)c1S(=O)(=O)N(C)C[C@H]1OCCCC[C@@H](C)Oc2ccc(NC(=O)NC(C)C)cc2C(=O)N([C@@H](C)CO)C[C@H]1C,0,+,0,0,0
Cc1csc(SCC(=O)Nc2ccc3c(c2)OCCO3)n1,-,-,-,-,61
Cc1nonc1OCCNc1cc(N2CCCC2)ccc1[N+](=O)[O-],-,-,-,-,89
C[C@H](CO)N1C[C@H](C)[C@H](CN(C)C(=O)CCC(F)(F)F)OCCCC[C@H](C)Oc2ccc(NC(=O)c3ccncc3)cc2C1=O,0,+,0,+,0
Cc1cccc(-c2nnc(SCC(=O)Nc3c(F)cc(F)cc3Br)n2C)c1,-,-,-,-,0
CC(C)(C)c1cc(C(C)(C)C)n(-c2ccc(-n3cccc3)cc2)n1,-,-,-,-,0
COC(=O)c1cccc(NC(=O)CN(c2ccc(F)cc2)S(C)(=O)=O)c1C,-,-,-,-,0
O=c1n(-c2ccc(F)cc2)nc2n1CCCN2,-,-,-,-,67
Cc1cccnc1NC(=S)Nc1ccc(S(N)(=O)=O)cc1,0,0,0,0,66
CCOc1ccc2nc(NS(=O)(=O)c3ccc(C)c([N+](=O)[O-])c3)sc2c1,0,0,0,0,0
CCCn1nnc(NC(=O)C(C)Oc2ccc(Cl)cc2Cl)n1 (stereo not drawn),0,0,0,0,0
COc1cccc(NC(=O)CNC(=O)c2cccs2)c1,-,-,-,-,51
Cc1cc(=O)[nH]c(SCCOc2cccc(Oc3ccccc3)c2)n1,-,-,-,-,0
COc1ccc([N+](=O)[O-])cc1NC(=O)CN(c1ccccc1Cl)S(C)(=O)=O,-,-,-,-,0
O=C(COc1ccc(Br)cc1CO)Nc1ccccc1F,-,-,-,-,112
COC(=O)c1c(NC(=O)c2ccc(Cn3cc(Cl)cn3)cc2)sc2c1CCC2,0,0,0,0,0
CSc1nncc(-c2ccc(Cl)cc2)n1,-,-,-,-,63
O=C(CSc1ccc(Cl)cc1)Nc1cccc(-c2nnc(-c3ccco3)o2)c1,-,-,-,-,122
CC(C(=O)Nc1cccc2ccccc12)N(c1ccc(Cl)cc1)S(C)(=O)=O (stereo not drawn),-,-,-,-,0
Cc1c(CC(=O)O)c(=O)oc2cc(OCC(=O)O)ccc12,0,+,0,0,0
C[C@H](CO)N1C[C@H](C)[C@H](CN(C)C(=O)Nc2ccc3c(c2)OCO3)Oc2c(NC(=O)Nc3ccc4c(c3)OCO4)cccc2C1=O,-,-,-,-,0
